Reference: PubChem BioAssay AID1645887 (National Center for Advancing Translational Sciences (NCATS), 2021)
Values joined by “and” are separate entries in the source; they are usually repeats but may differ in a detail not shown here. Identical values can stand only once. In all, about 16,000 compounds went through this assay and about 40 (0.2%) were called active. Not shown: some 1% with an inconclusive outcome. What follows is part of a selection rich in actives, with near analogues and random picks from the rest. Values without a mark were called inactive. The call rests on the fitted dose curve; in most records, active means well fitted activation curve with a large enough effect; inconclusive means small, poorly fitted or top-dose-only effect, or another doubt; inactive means no such curve, though single readings can be large or run the other way.

These compounds were tested against Rap guanine nucleotide exchange factor 4 (Homo sapiens) (UniProt Q8WZA2) (assay: Validation qHTS for agonist of cAMP-regulated guanine nucleotide exchange factor 4 (EPAC2)). Details: EPAC2 Rap1B BODIPY-GDP exchange, fluorescence; activation: hits give high values.
Rap guanine nucleotide exchange factor 4 (Homo sapiens), sequence (Q8WZA2 whole entry, looked up): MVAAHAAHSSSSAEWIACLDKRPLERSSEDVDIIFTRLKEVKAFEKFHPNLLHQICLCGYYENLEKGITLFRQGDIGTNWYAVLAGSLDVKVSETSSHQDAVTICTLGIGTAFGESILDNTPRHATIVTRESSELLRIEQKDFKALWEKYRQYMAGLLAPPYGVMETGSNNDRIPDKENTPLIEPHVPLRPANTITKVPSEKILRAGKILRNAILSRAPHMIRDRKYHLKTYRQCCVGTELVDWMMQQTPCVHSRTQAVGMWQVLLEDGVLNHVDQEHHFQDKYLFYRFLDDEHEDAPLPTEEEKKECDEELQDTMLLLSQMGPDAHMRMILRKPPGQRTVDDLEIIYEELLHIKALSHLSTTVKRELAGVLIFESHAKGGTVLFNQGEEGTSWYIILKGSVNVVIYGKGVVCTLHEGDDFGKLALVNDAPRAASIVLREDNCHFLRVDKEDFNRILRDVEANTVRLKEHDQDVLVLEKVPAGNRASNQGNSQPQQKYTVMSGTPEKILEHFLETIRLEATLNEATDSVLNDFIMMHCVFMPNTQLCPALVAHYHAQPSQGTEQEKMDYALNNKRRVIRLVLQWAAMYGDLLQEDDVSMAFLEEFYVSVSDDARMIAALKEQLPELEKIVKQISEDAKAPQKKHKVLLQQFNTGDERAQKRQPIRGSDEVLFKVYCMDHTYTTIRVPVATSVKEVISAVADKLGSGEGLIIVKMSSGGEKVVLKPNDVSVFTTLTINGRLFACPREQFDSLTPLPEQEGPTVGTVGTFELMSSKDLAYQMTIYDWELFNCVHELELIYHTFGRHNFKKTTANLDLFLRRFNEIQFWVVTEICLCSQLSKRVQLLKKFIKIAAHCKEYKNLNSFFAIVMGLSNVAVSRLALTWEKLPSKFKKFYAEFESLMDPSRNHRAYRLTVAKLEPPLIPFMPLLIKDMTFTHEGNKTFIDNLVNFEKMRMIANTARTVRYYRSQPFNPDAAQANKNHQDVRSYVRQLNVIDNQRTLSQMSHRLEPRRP
Excerpt: Principle Investigator: Xiaodong Cheng Ph.D.
The University of Texas Medical Branch, […], TX
In multi-cellular eukaryotic organisms, the effects of cAMP are transduced by two ubiquitously-expressed intracellular cAMP receptors, the classic protein kinase A/cAMP-dependent protein kinase (PKA/cAPK) and the more recently discovered exchange protein directly activated by cAMP/cAMP-regulated guanine nucleotide exchange factor (EPAC/cAMP-GEF). Both PKA and EPAC are ubiquitously expressed in all tissues, and an increase in intracellular cAMP levels will lead to the activation of both PKA and EPAC. Therefore, careful dissections of the individual role and relative contribution of EPAC and PKA within the overall cAMP signaling in various model systems are critical for further elucidating the mechanism of cAMP signaling. To date no EPAC-specific antagonists and agonist, as well as isoform-specific agonists have been reported, and developing EPAC-specific pharmacological probes to determine the physiological functions that EPAC play in the overall cAMP-mediated signaling remains a major challenge within the research field. Furthermore, identified regulators of EPAC may lead to new mechanism-based therapeutic strategies specifically targeting the EPAC / cAMP-signaling components as EPAC has been implicated to play important roles in major human pathological conditions such as diabetes, heart disease, and cancer.
This qHTS will be used to screen the Molecular Libraries Small Molecule Repository (MLSMR) as a concentration-titration series using the NCGC unique quantitative screening (qHTS) platform to find activators for EPAC1. In addition, this assay will also be used as a counterscreen for the EPAC2 qHTS. This fluorescent based assay is developed and validated for EPAC1 that measures exchange using EPAC effector Rap1 complex with BODIPY-GDP, a GDP analog with a tethered fluorophores. Activators are identified by monitoring the change in fluorescence signal as the exchanged free BODIPY-GDP has a reduced fluorescence compared to Rap1-bound BODIPY-GDP. Increase in signal (activation) is the desired outcome for the EPAC1 agonist while no activity in this assay is desired for the EPAC2 agonist counterscreen.
[1] de Rooij, J., Zwartkruis, F. J., Verheijen, M. H., Cool, R. H., Nijman, S. M., Wittinghofer, A., and Bos, J.L. (1998) Nature 396, 474-477.
Briefly, three uL of reagents (100 nM EPAC2, 250 nM RAP1B-BODIPY-GDP, 50 uM GDP) were dispensed into a 1536-well Greiner black solid-bottom medium binding assay plate. Controls and test compounds (23 nL) were transferred to the plate via a Kalypsys pin tool equipped with a 1536-pin array. The plates were centrifuged at 1,000 rpm for 15 seconds followed by 5 minute incubation at room temperature. The assay plates were read at 5 minute intervals for 30 minutes in the ViewLux plate reader using 480nm excitation and 540nm emission filters. The results were normalized to the agonist positive control of 6.5 mM cAMP.
On the % scale 0 is the no-effect control and ±100 the full control effect; potency means the concentration at half of the fitted maximal effect.
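Wherever activation is given: exchange makes BODIPY-GDP fluorescence drop when released from Rap1B; series mostly up to about 150 µM.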

Structure (SMILES) | activation | Potency
Cc1cnc(SCCN2CCOCC2)nc1C1CCCN(C(=O)c2cccc3c(C)c(C)[nH]c23)C1 (stereo not drawn) | -5.56% | 
COc1ccc2[nH]cc(CCNc3nc(-c4c(C)noc4C)nc4ccccc34)c2c1 | 6.86% | 
O=C(CNC(=O)c1cccnc1)c1ccc(F)cc1 | -17.4% | 
CCn1c(C)nc2cc(NS(=O)(=O)c3ccccc3)cc(C(=O)N3C[C@@H](C)O[C@@H](C)C3)c21 | -0.794% | 
COC(=O)C1N[C@@H]([C@@H](NC(=O)COc2ccccc2)C(=O)Nc2ccc(OC)cc2)SC1(C)C (stereo partly drawn) | -24.1% | 
CC(=O)Oc1ccc2c(c1)CC[C@@H]1[C@@H]2CC[C@]2(C)[C@@H](O)CC[C@@H]12 |  | 44.7 µM (active)
Cc1ccc(C(C)CCN2CCOc3ccc(CN4CCOCC4)cc3C2)o1 (stereo not drawn) | 1.95% | 
COc1ccccc1-c1nccc(NCc2cccc(C)c2)n1 | -13.6% | 
Cc1cc2nc3c(=O)[nH]c(=O)nc-3n(C[C@H](O)[C@H](O)[C@H](O)COP(=O)(O)OP(=O)(O)OC[C@H]3O[C@@H](n4cnc5c(N)ncnc54)[C@H](O)[C@@H]3O)c2cc1C |  | 89.1 µM (active)
COc1ccccc1-c1nccc(NCc2ccccc2)n1 | -0.806% | 
Cc1oc(-c2ccccc2NC(=O)c2ccccc2)nc1CNC(=O)C1CC(=O)OC12CCCCC2 (stereo not drawn) | -5.24% | 
Cc1nc(NCc2c(F)cccc2F)sc1-c1ccn(CCN2CCOCC2)n1 | -13.4% | 
Cc1noc(C)c1-c1nccc(NC2CC2)n1 | -2.86% | 
OCC1OC(n2cnc3c(Cl)nc(Cl)nc32)C(O)C1O (stereo not drawn) | -15.7% | 
Cc1cc2c(c(-c3cnccn3)c1)OC(CNC(=O)c1ccc(-n3nc(C)cc3C)cc1)C2 (stereo not drawn) | -7.18% | 
CC(C)C[C@@H](CO)N1CCN(Cc2cccc(C#N)c2)CCC1=O | -27.7% | 
Cc1cc2nc3c(=O)[nH]c(=O)nc-3n(C[C@H](O)[C@H](O)[C@H](O)CO)c2cc1C |  | 79.4 µM (active) and 100 µM (active)
CC(=O)[C@]1(O)Cc2c(O)c3c(c(O)c2[C@@H](O[C@H]2C[C@H](N)[C@H](O)[C@H](C)O2)C1)C(=O)c1c(O)cccc1C3=O |  | 100 µM (active)
C[C@]12CCC(=O)C=C1CCC1C3CC[C@](O)(C(=O)CO)[C@@]3(C)CC3OC312 (stereo partly drawn) | -18.8% | 

Structure (SMILES) | activation | Potency
CC[C@@]1(O)C[C@H](O[C@H]2C[C@H](N(C)C)[C@H](O[C@H]3C[C@H](O)[C@H](O[C@H]4CCC(=O)[C@H](C)O4)[C@H](C)O3)[C@H](C)O2)c2c(cc3c(c2O)C(=O)c2c(O)cccc2C3=O)[C@H]1C(=O)OC | 26% | 
OCCN(CCO)c1nc(N2CCCCC2)c2nc(N(CCO)CCO)nc(N3CCCCC3)c2n1 |  | 112 µM (active) and 100 µM (active)
CCOC(=O)C[C@H]1c2cc(F)ccc2S(=O)(=O)N1C1CCCC1 | -9.78% | 
N#Cc1ccc(CN2CC[C@@]3(CCCN(C(=O)c4ccco4)C3)C2)cc1 | -12.3% | 
CN(C)c1ccc(/C=C/c2ccc3cc(N(C)C)ccc3n2)cc1 | 0.661% | 
Cc1cc(CC(=O)O)c(C)n1-c1ccc(Cl)cc1 | -0.347% | 
COc1cccc(-c2nc(N3CCN(C)CC3)c3ccccc3n2)c1 | -6.1% | 
Nc1ncnc2c1ncn2[C@@H]1O[C@H](COP(=O)(O)OP(=O)(O)OP(=O)(O)OP(=O)(O)OC[C@@H]2O[C@H](n3cnc4c(N)ncnc43)[C@@H](O)[C@H]2O)[C@@H](O)[C@H]1O | 12.8% and -62.2% | 
CCN(CC)CCCC(C)Nc1ccnc2cc(Cl)ccc12 (stereo not drawn) | -8.87% and 0.526% and -22.7% | 
CC(=O)Nc1ccc(S[C@@H](CCN2CC[C@H](C(C)(C)C)CCC2=O)c2ccccc2)cc1 | -31.2% | 
CN1CCCC(CNC(=O)c2cnn(-c3ncc4c(n3)-c3ccccc3CC4)c2C2CC2)C1 (stereo not drawn) | -10.8% | 
COc1cccc(-c2ccc3ncnc(NCc4cccnc4)c3c2)c1 | -11% | 
CO[C@H]1[C@H](NC(=O)c2ccco2)c2ccccc2C12CCN(Cc1cnc(N(C)C)s1)CC2 | -21.4% | 
CCCCCCCCCCCCCCCCCCN(CCCCCCCCCCCCCCCCCC)c1ccc(/C=C/c2ccnc3ccccc23)cc1 | -21.8% | 
CCn1c(-c2ccccc2F)nc2cc(NC(C)=O)cc(C(=O)N3CCNC(=O)C3CC(=O)OC)c21 (stereo not drawn) | -2.82% | 
CN1CCN(c2ncc3nc(CCc4ccccc4)c(=O)n(Cc4cccs4)c3n2)CC1 | 14.9% | 
CC(=O)OCC(=O)[C@@]1(O)CCC2C3CC(C)C4=CC(=O)C=CC4(C)C3C(O)CC21C (stereo partly drawn) | -21.4% | 
CCCCCCC[n+]1ccc(/C=C/c2c(C)[nH]c3ccccc23)c2ccccc21 | -18.3% | 
Cc1cc2nc3c(=O)[nH]c(=O)nc-3n(CC(O)C(O)C(O)CO)c2cc1C (stereo not drawn) |  | 89.1 µM (active)
